Results published in PubChem BioAssay (EPA / NIEHS).
Inconclusive results are not listed. The source made the active and inactive calls. How the source made its calls, unless noted: active means hit-call score of the fitted dose curve at least 0.9, where 1 is the maximum; inactive means score below 0.9.

Experiments:
[1] = target: Glucocorticoid receptor (Homo sapiens) (UniProt P04150); test: ATG_GR_TRANS: Attagene TRANS-FACTORIAL HepG2 Assay for human Glucocorticoid Receptor (GR) (AID 2282978; active means hit-call score of the fitted dose curve at least 0.9, where 1 is the maximum;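 further: activators score as hits since higher reporter transcript over DMSO is fitted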); conditions: HepG2 Attagene TRANS GR reporter, mRNA transcription
Summary of the method: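 Reporter transcript levels, detected by fluorescence after RT-PCR and capillary electrophoresis, served as the endpoint. HepG2 cells bearing transfected GAL4-UAS reporters responsive to NR-GAL4 chimeras were incubated with compound 24 h; DMSO defined baseline.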

[2] = target: Oxysterols receptor LXR-alpha (Homo sapiens) (UniProt Q13133); test: ATG_LXRa_TRANS: Attagene TRANS-FACTORIAL HepG2 Assay for human Liver X Receptor alpha (LXRa) (AID 2282980; active means hit-call score of the fitted dose curve at least 0.9, where 1 is the maximum); conditions: HepG2 Attagene TRANS reporter, LXRa transactivation
Summary of the method: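 Chemical-induced reporter mRNA measured by RT-PCR with fluorescent labelling and capillary electrophoresis after 24 h dosing of transiently transfected HepG2 cells expressing exogenous NR-Gal4 chimeras; increases scored against DMSO baseline.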

[3] = ATG_M_06_TRANS: Attagene TRANS-FACTORIAL HepG2 Assay for M06 Transcription Factor (Internal Marker) (AID 2282983; active means hit-call score of the fitted dose curve at least 0.9, where 1 is the maximum); conditions: HepG2 Attagene TRANS M06 internal marker reporter
Summary of the method: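 Cells: HepG2, transient multi-reporter transfection. Exposure: 24 h. Detection: RT-PCR, 6-FAM labelling, HpaI digestion (2 h, 37 °C), capillary electrophoresis. Baseline: DMSO.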

[4] = ATG_M_32_TRANS: Attagene TRANS-FACTORIAL HepG2 Assay for M32 Transcription Factor (Internal Marker) (AID 2282984; active means hit-call score of the fitted dose curve at least 0.9, where 1 is the maximum;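 further: transcript level of a background control reporter unit measured by RT-PCR and capillary electrophoresis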); conditions: HepG2 Attagene TRANS M32 internal marker reporter
Summary of the method: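 HepG2 cells transiently transfected with GAL4-UAS reporter units, dosed for 24 hours. Reporter mRNA quantified by RT-PCR, 6-FAM labelling, HpaI digestion and capillary electrophoresis; internal-marker signal fitted upward relative to DMSO.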

[5] = target: Transcriptional activator Myb (Homo sapiens) (UniProt P10242); test: ATG_Myb_CIS: Attagene CIS-FACTORIAL HepG2 Assay for human Myeloblastosis (Myb) Proto-Oncogene Transcription Factor (AID 2282986); conditions: HepG2 Attagene CIS-FACTORIAL Myb reporter transcription; actives raise or lower the signal
Summary of the method: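 Transiently transfected HepG2 cells, treated 24 h. Reporter mRNA quantified by RT-PCR/capillary electrophoresis; bidirectional fit relative to DMSO.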

[6] = target: Nuclear respiratory factor 1 (Homo sapiens) (UniProt Q16656); test: ATG_NRF1_CIS: Attagene CIS-FACTORIAL HepG2 Assay for human Nuclear Respiratory Factor 1 (NRF1) Orphan Gene (AID 2282987); conditions: HepG2 NRF1 cis-element reporter, Attagene multiplex; actives raise or lower the signal
Summary of the method: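 Cells (HepG2, transient MRTU transfection) are exposed to compound for 24 h, then RNA isolated and reporter mRNA amplified and fluorescently labelled. Fragments are separated by capillary electrophoresis; signal change is fitted bidirectionally relative to DMSO.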

[7] = ATG_NFI_CIS: Attagene CIS-FACTORIAL HepG2 Assay for human Nuclear Factor I (NFI) (AID 2282989); conditions: HepG2 cis-regulatory reporter, NFI response element transcription; actives raise or lower the signal
Summary of the method: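 Read-out: reporter mRNA via RT-PCR plus capillary electrophoresis with fluorescence detection. Transiently transfected HepG2 (endogenous TF activity on cis promoters), 24 h compound exposure; gain or loss of signal fitted against DMSO.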

[8] = target: Myc proto-oncogene protein (Homo sapiens) (UniProt P01106); test: ATG_Myc_CIS: Attagene CIS-FACTORIAL HepG2 Assay for human Myelocytomatosis (Myc) Proto-Oncogene Transcription Factor (AID 2282990); conditions: HepG2, Attagene cis-reporter transcription factor activity; actives raise or lower the signal
Summary of the method: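 Transiently transfected HepG2 cells bearing cis-promoter reporter units for endogenous transcription factors; 24 h exposure. Reporter mRNA measured by RT-PCR, 6-FAM primer extension, HpaI cut and capillary electrophoresis; bidirectional fit relative to DMSO.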

[9] = ATG_NRF2_ARE_CIS: Attagene CIS-FACTORIAL HepG2 Assay for human Nuclear Factor Erythroid 2 Related Factor 2 (NFR2) response to Antioxidant Response Elements (ARE) (AID 2282992); conditions: HepG2 Attagene ARE/NRF2 reporter, transcription factor activity; actives raise or lower the signal;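 on AC50: reporter mRNA level measured by RT-PCR and capillary electrophoresis fluorescence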
Summary of the method: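 Cis-factorial assay: transfected HepG2 reporter library, 24 h dosing, mRNA readout via RT-PCR/CE; DMSO-referenced bidirectional analysis.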

[10] = ATG_Oct_MLP_CIS: Attagene CIS-FACTORIAL HepG2 Assay for human Octamer-Binding Transcription Factor (Oct) (AID 2282993); conditions: HepG2 Attagene cis-factorial Oct reporter, mRNA; actives raise or lower the signal
Summary of the method: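 Read-out: reporter mRNA via RT-PCR plus capillary electrophoresis of 6-FAM-labelled fragments. Transiently transfected HepG2, 24 h exposure, endogenous TF activity on cis elements. Gain or loss of signal fitted relative to DMSO.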

[11] = target: Cellular tumor antigen p53 (Homo sapiens) (UniProt P04637); test: ATG_p53_CIS: Attagene CIS-FACTORIAL HepG2 Assay for human p53 Transcription Factor (AID 2282994); conditions: HepG2 p53 cis-element reporter, Attagene mRNA; actives raise or lower the signal
Summary of the method: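 Using HepG2 hepatoma cells carrying cis-acting multiplexed reporters, mRNA induction is detected after a 24 h exposure. Gain- and loss-of-signal responses are fitted relative to DMSO-treated cells.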

[12] = target: Hepatocyte nuclear factor 4-alpha (Homo sapiens) (UniProt P41235); test: ATG_HNF4a_TRANS: Attagene TRANS-FACTORIAL HepG2 Assay for human Hepatocyte Nuclear Factor 4 alpha (HNF4a) (AID 2282982; active means hit-call score of the fitted dose curve at least 0.9, where 1 is the maximum); conditions: HepG2 HNF4a transactivation reporter, mRNA readout
Summary of the method: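 HepG2 cells transiently transfected with HNF4a-Gal4 chimera and GAL4-UAS reporter units, dosed for 24 h. Reporter mRNA measured by RT-PCR, fluorescent primer extension and capillary electrophoresis; gain-of-signal fitted relative to DMSO.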

[13] = ATG_NF_kB_CIS: Attagene CIS-FACTORIAL HepG2 Assay for human Nuclear Factor Kappa B (NF-kB) (AID 2282991); conditions: HepG2 Attagene cis-factorial NF-kB reporter mRNA; actives raise or lower the signal
Summary of the method: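 Measures mRNA induction of an NF-kB-responsive cis-element reporter in HepG2 cells transfected with multiple reporter units, sampled 24 h post-dosing; quantified by fluorescence after RT-PCR and capillary electrophoresis, fitted for activation or inhibition against DMSO.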

[14] = target: Bile acid receptor (Homo sapiens) (UniProt Q96RI1); test: ATG_FXR_TRANS: Attagene TRANS-FACTORIAL HepG2 Assay for Farnesoid X Receptor (FXR) (AID 2282979; active means hit-call score of the fitted dose curve at least 0.9, where 1 is the maximum;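 further: hits raise reporter mRNA above DMSO so AC50 marks FXR activation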); conditions: HepG2 Attagene TRANS FXR-GAL4 reporter transcription
Summary of the method: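 Reporter transcripts from transfected HepG2 cells were measured 24 h after dosing, using RT-PCR with capillary electrophoresis of 6-FAM-labelled fragments. The read-out reflects activity of exogenous FXR-Gal4 chimera on GAL4-UAS units, with induction relative to DMSO.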

[15] = target: Nuclear receptor subfamily 4 group A member 2 (Homo sapiens) (UniProt P43354); test: ATG_NURR1_TRANS: Attagene TRANS-FACTORIAL HepG2 Assay for human Nuclear Receptor Related Protein 1 (NURR1) (AID 2282985; active means hit-call score of the fitted dose curve at least 0.9, where 1 is the maximum); conditions: HepG2 Attagene TRANS reporter, mRNA readout
Summary of the method: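 HepG2 cells transiently transfected with NURR1-Gal4 chimera and GAL4-UAS reporter units; after 24 hr compound exposure, reporter mRNA quantified by RT-PCR and capillary electrophoresis; gain of signal fitted against DMSO.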

[16] = target: Oxysterols receptor LXR-beta (Homo sapiens) (UniProt P55055); test: ATG_LXRb_TRANS: Attagene TRANS-FACTORIAL HepG2 Assay for human Liver X Receptor beta (LXRb) (AID 2282981; active means hit-call score of the fitted dose curve at least 0.9, where 1 is the maximum); conditions: HepG2 Attagene TRANS GAL4-LXRb reporter, mRNA
Summary of the method: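 HepG2 cells transiently transfected with GAL4-UAS reporter units for chimeric NR-Gal4 proteins, dosed for 24 h. Reporter transcripts measured by RT-PCR and capillary electrophoresis; gain-of-signal fitting relative to DMSO.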

[17] = BSK_3C_TissueFactor: BioMAP Diversity Plus: 3C Assay for Tissue Factor Biomarker Activity (AID 2282997); conditions: BioMAP 3C HUVEC, tissue factor biomarker readout; actives raise or lower the signal
Summary of the method: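 Dosing of human umbilical vein endothelial cells preceded a 24 h incubation. Tissue Factor was then read by ELISA, with increases and decreases both scored relative to DMSO controls.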

[18] = BSK_3C_uPAR: BioMAP Diversity Plus: 3C Assay for Urokinase-type plasminogen activator receptor (uPAR) Biomarker Activity (AID 2282998); conditions: BioMAP 3C HUVEC, uPAR biomarker ELISA; actives raise or lower the signal
Summary of the method: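 HUVEC primary cells; 24 h post-dose; uPAR by ELISA; gain or loss of signal fitted bidirectionally vs DMSO baseline.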

[19] = BSK_3C_VCAM1: BioMAP Diversity Plus: 3C Assay for Vascular cell adhesion molecule 1 (VCAM1) Biomarker Activity (AID 2282999); conditions: BioMAP 3C HUVEC, VCAM1 ELISA, cytokine-stimulated; actives raise or lower the signal
Summary of the method: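 Human umbilical vein endothelial cells (3C system), biomarker read by ELISA 24 h after dosing; bidirectional fit against DMSO baseline. Cytotoxicity tracked by SRB total-protein staining in parallel cultures at biomarker time.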

[20] = BSK_4H_Eotaxin3: BioMAP Diversity Plus: 4H Assay for Eotaxin 3 Biomarker Activity (AID 2283000); conditions: primary human endothelial cells (HUVEC); actives raise or lower the signal;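 on outcome: CCL26 protein level quantified by ELISA in parallel with SRB cytotoxicity check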
Summary of the method: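 Human umbilical vein endothelial cells (BSK_4H system) dosed with test chemical; Eotaxin-3 (CCL26) measured by ELISA 24 h after dosing. Bidirectional curve fitting relative to DMSO negative control as baseline.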

Glucocorticoid receptor (Homo sapiens), sequence (P04150 whole entry, looked up, the tested form may be a part): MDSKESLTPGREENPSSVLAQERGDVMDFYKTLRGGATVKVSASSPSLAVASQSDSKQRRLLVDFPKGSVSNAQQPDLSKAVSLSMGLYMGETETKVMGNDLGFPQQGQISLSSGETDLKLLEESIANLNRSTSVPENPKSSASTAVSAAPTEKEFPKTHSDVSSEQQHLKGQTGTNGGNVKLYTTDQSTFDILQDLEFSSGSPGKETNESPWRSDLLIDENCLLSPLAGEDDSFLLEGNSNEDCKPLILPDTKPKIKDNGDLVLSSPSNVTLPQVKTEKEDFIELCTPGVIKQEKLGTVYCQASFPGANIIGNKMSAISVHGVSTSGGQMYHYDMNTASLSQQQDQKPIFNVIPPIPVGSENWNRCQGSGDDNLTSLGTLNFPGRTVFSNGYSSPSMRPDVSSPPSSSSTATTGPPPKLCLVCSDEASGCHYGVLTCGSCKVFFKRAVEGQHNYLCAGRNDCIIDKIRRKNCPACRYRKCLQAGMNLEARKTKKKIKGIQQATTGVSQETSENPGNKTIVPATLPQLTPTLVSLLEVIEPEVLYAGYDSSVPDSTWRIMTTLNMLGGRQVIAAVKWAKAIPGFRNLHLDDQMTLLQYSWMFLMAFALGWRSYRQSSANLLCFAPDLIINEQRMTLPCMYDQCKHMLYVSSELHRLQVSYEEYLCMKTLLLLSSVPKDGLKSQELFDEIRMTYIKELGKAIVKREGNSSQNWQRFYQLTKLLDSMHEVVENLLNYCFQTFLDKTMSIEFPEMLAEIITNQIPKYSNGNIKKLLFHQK
Hepatocyte nuclear factor 4-alpha (Homo sapiens), sequence (P41235 whole entry, looked up, the tested form may be a part): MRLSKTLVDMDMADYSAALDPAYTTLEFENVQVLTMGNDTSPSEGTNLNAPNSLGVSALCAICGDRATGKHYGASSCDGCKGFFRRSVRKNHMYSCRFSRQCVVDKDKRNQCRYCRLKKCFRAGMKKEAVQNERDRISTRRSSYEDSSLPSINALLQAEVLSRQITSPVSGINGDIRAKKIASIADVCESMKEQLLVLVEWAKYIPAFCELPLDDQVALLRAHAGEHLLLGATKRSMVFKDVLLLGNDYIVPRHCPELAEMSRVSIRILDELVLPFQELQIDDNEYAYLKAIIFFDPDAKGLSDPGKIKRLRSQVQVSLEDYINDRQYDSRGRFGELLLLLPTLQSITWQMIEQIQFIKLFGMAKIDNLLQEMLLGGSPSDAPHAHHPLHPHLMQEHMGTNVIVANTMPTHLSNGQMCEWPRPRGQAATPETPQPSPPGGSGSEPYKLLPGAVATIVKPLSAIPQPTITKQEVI
Oxysterols receptor LXR-alpha (Homo sapiens), sequence (Q13133 whole entry, looked up, the tested form may be a part): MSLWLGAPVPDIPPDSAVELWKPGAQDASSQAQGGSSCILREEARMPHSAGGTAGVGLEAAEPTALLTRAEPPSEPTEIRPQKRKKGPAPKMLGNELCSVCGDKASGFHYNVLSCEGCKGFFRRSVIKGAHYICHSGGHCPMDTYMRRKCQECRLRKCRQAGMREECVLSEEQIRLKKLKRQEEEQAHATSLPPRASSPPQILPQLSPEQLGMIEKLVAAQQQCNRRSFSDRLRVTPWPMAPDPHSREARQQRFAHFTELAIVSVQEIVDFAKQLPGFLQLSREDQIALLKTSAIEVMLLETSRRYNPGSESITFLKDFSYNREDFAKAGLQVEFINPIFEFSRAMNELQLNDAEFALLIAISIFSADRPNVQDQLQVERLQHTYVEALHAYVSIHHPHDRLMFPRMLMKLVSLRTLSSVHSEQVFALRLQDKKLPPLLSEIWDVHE
Cellular tumor antigen p53 (Homo sapiens), sequence (P04637 whole entry, looked up): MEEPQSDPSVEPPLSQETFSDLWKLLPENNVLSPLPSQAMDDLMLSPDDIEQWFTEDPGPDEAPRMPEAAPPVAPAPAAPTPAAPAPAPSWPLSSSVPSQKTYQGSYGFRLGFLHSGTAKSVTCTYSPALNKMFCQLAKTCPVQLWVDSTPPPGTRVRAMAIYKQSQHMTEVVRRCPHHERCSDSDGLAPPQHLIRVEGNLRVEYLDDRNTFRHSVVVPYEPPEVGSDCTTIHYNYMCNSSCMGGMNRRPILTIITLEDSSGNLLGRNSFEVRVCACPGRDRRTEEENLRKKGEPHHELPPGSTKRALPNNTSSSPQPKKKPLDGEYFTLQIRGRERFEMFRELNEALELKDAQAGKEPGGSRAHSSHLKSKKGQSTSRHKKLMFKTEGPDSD
Bile acid receptor (Homo sapiens), sequence (Q96RI1 whole entry, looked up, the tested form may be a part): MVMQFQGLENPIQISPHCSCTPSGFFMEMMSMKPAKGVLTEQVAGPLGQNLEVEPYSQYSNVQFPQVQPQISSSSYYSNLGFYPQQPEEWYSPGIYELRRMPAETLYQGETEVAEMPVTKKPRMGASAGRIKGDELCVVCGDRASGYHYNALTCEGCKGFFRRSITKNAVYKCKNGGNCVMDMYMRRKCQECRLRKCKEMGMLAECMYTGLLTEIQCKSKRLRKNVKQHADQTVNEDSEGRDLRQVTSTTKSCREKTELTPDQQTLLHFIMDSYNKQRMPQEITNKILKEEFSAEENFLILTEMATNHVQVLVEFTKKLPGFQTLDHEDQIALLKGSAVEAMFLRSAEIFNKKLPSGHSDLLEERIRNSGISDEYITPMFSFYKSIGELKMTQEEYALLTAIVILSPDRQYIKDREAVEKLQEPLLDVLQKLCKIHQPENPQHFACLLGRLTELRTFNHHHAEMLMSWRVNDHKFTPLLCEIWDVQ
Myc proto-oncogene protein (Homo sapiens), sequence (P01106 whole entry, looked up): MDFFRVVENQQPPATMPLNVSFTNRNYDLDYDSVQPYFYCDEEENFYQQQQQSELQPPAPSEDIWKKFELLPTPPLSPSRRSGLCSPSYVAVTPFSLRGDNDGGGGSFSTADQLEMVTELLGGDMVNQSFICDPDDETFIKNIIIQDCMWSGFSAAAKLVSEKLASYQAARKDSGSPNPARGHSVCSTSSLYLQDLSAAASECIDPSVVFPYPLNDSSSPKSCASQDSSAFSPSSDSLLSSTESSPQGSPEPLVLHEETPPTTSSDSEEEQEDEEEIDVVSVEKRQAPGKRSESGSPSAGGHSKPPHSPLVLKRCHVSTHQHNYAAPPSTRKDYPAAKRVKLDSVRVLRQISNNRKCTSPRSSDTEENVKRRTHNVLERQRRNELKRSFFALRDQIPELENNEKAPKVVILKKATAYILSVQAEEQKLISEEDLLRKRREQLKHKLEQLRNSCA
Nuclear respiratory factor 1 (Homo sapiens), sequence (Q16656 whole entry, looked up, the tested form may be a part): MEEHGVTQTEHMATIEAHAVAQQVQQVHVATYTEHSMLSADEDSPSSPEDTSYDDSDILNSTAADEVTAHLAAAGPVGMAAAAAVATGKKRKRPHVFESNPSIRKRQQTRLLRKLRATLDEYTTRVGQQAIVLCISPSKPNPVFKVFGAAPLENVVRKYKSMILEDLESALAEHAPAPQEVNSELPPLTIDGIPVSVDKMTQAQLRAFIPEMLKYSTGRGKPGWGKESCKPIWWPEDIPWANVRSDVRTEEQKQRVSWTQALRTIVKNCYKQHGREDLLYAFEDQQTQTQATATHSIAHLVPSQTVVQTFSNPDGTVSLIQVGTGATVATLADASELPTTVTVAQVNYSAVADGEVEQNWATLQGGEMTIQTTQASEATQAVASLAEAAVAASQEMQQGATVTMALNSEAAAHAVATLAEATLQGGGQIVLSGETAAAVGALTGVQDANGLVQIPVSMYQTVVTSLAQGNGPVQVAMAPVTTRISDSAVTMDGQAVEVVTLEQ
Oxysterols receptor LXR-beta (Homo sapiens), sequence (P55055 whole entry, looked up, the tested form may be a part): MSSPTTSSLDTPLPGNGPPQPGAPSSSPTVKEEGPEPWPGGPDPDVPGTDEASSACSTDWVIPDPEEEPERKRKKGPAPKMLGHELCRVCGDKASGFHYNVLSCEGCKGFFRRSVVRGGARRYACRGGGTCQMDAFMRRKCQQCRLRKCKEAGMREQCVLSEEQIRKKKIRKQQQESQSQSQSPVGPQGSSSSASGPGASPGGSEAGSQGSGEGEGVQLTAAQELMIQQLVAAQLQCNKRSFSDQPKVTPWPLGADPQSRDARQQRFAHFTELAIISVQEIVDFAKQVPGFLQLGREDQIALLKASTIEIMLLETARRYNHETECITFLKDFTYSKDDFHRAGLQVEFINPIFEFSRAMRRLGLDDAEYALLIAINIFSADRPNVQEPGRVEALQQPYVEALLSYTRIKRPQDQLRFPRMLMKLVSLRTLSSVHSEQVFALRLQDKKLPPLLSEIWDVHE
Transcriptional activator Myb (Homo sapiens), sequence (P10242 whole entry, looked up): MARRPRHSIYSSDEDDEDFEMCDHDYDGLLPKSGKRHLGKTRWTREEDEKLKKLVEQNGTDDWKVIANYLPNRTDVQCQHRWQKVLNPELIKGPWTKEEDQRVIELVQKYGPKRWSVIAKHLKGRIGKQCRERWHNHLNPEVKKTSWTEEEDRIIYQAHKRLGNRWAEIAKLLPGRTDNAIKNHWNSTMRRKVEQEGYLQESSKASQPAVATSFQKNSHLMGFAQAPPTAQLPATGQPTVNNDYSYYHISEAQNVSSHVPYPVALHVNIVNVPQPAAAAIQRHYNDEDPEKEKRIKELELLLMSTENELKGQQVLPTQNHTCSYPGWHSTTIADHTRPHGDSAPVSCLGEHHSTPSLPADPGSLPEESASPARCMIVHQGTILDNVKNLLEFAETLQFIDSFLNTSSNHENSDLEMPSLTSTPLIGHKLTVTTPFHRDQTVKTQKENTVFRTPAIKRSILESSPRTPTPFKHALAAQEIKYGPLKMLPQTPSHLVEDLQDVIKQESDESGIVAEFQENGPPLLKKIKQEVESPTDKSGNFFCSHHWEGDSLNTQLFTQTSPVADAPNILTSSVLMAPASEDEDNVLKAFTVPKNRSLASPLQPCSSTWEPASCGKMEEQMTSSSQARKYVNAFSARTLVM

## CC(C)CCCCCCCCCCCCCCC(=O)O
[1]
  outcome: inactive
[2]
  outcome: inactive
[3]
  outcome: inactive
[4]
  outcome: inactive
[5]
  outcome: inactive
[6]
  outcome: inactive
[7]
  outcome: inactive
[8]
  outcome: inactive
[9]
  outcome: inactive
[10]
  outcome: inactive
[11]
  outcome: inactive

## CC(=O)NCCO
[1]
  outcome: inactive
[2]
  outcome: inactive
[12]
  outcome: inactive
[4]
  outcome: inactive
[6]
  outcome: inactive
[7]
  outcome: inactive
[8]
  outcome: inactive
[13]
  outcome: inactive
[9]
  outcome: inactive
[10]
  outcome: inactive
[11]
  outcome: inactive

## CCNCCO
[1]
  outcome: inactive
[14]
  outcome: inactive
[12]
  outcome: inactive
[3]
  outcome: inactive
[15]
  outcome: inactive
[5]
  outcome: inactive
[6]
  outcome: inactive
[8]
  outcome: inactive
[13]
  outcome: inactive
[9]
  outcome: inactive
[10]
  outcome: inactive

## CCCOCCO
[1]
  outcome: inactive
[14]
  outcome: inactive
[12]
  outcome: inactive
[3]
  outcome: inactive
[4]
  outcome: inactive
[15]
  outcome: inactive
[5]
  outcome: inactive
[6]
  outcome: inactive
[7]
  outcome: inactive
[8]
  outcome: inactive
[10]
  outcome: inactive
[11]
  outcome: inactive

## CC1=C(Br)C(=O)C(Br)=C/C1=C(/c1ccccc1S(=O)(=O)O)c1cc(Br)c(O)c(Br)c1C
[1]
  outcome: inactive
[14]
  outcome: inactive
[3]
  outcome: inactive
[5]
  outcome: inactive
[6]
  outcome: inactive
[7]
  outcome: inactive
[8]
  outcome: inactive
[13]
  outcome: inactive
[10]
  outcome: inactive

## CCCCCC(C)=O
[1]
  outcome: inactive
[2]
  outcome: inactive
[3]
  outcome: inactive
[4]
  outcome: inactive
[5]
  outcome: inactive
[6]
  outcome: inactive
[7]
  outcome: inactive
[8]
  outcome: inactive
[10]
  outcome: inactive
[11]
  outcome: inactive

## CC(=O)C1(C)CC2=C(CCCC2(C)C)CC1C (configuration not stated)
[1]
  outcome: inactive
[2]
  outcome: inactive
[16]
  outcome: inactive
[5]
  outcome: inactive
[6]
  outcome: inactive
[7]
  AC50: 187 µM (active)
[8]
  outcome: inactive
[9]
  AC50: 93.6 µM (active)
[10]
  AC50: 61.1 µM (active)
[11]
  AC50: 144 µM (active)
[17]
  AC50: 7.62 µM (active)
[18]
  AC50: 8.27 µM (active)
[19]
  AC50: 11 µM (active)
[20]
  AC50: 9.74 µM (active)

## COc1ccc(CCO)cc1
[1]
  outcome: inactive
[2]
  outcome: inactive
[16]
  outcome: inactive
[4]
  outcome: inactive
[5]
  outcome: inactive
[6]
  outcome: inactive
[7]
  outcome: inactive
[8]
  outcome: inactive
[13]
  outcome: inactive
[9]
  outcome: inactive
[10]
  outcome: inactive

## C=C(C)[C@H]1CC=C(C)C(=O)C1
[1]
  outcome: inactive
[2]
  outcome: inactive
[16]
  outcome: inactive
[12]
  outcome: inactive
[3]
  outcome: inactive
[5]
  outcome: inactive
[6]
  outcome: inactive
[7]
  outcome: inactive
[8]
  outcome: inactive
[13]
  outcome: inactive
[9]
  outcome: inactive
[10]
  outcome: inactive
[17]
  outcome: inactive
[18]
  outcome: inactive
[19]
  outcome: inactive
[20]
  outcome: inactive

## CC1=NN(c2ccc(S(=O)(=O)O)cc2)C(=O)C1
[1]
  outcome: inactive
[2]
  outcome: inactive
[16]
  outcome: inactive
[4]
  outcome: inactive
[5]
  outcome: inactive
[6]
  outcome: inactive
[7]
  outcome: inactive
[8]
  outcome: inactive
[13]
  outcome: inactive
[9]
  outcome: inactive
[10]
  outcome: inactive
[11]
  outcome: inactive
